Measurements: publication PMC7862700, “An all-to-all approach to the identification of sequence-specific readers for epigenetic DNA modifications on cytosine”

Experiments:
Test in all cases: DAPPL (digital affinity profiling via proximity ligation, sequencing); 10 mM Tris-HCl pH 7.5, 50 mM NaCl, 1 mM DTT, 4% glycerol, room temperature, 30 min; GST-TFs on glutathione beads, 16-mer random dsDNA library, 0.1% formaldehyde crosslink after washing; high values mean tight binding
Details in all cases: protein: recombinant; tags: N-terminal GST; dsDNA, one strand shown
[1] = target: T1, ELK1 (Homo sapiens, UniProt P19419 1-428)
T1 sequence: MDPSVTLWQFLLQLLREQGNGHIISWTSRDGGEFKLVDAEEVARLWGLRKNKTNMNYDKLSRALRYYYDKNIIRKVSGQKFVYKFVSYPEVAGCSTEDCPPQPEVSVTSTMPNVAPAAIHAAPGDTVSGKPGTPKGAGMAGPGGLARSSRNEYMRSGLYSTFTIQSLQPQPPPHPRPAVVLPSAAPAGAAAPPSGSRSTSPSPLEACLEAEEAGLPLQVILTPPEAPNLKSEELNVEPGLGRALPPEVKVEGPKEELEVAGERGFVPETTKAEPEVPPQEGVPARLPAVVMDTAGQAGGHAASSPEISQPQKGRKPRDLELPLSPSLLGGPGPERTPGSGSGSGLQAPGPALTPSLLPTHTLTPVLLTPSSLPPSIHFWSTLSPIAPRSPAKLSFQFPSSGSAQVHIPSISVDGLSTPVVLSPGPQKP
Outline: (§1)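 Binding signal is each hexamer's read frequency for a factor divided by its frequency in the tag-only sample. The factors were GST-fused human transcription factors from yeast, captured on glutathione beads, DNA-barcoded and pooled with that sample. Pools were incubated with 200 nmole of a random double-stranded 16-mer DNA library in Tris/NaCl/DTT/glycerol buffer at room temperature for 30 min, then washed, crosslinked with 0.1% formaldehyde, proximity-ligated with BsaI/T4 ligase (1 h, 37 °C), PCR-amplified and sequenced on an Illumina NextSeq500.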

[2] = target: T2, GABPA (Homo sapiens, UniProt Q06546 1-454)
T2 sequence: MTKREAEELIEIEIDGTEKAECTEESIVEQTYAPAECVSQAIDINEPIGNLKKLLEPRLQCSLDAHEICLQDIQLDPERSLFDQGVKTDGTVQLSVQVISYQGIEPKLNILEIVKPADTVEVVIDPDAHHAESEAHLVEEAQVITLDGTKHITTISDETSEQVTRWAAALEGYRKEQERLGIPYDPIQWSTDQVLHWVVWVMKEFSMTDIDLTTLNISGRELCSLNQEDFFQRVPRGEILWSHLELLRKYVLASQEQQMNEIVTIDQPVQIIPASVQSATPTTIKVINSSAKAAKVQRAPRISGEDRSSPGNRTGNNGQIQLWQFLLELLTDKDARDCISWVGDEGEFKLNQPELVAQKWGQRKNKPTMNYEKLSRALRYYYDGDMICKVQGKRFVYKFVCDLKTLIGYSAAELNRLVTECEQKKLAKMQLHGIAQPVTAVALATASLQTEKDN
Outline: as §1

[3] = target: T3, ERG (Homo sapiens, UniProt P11308 1-479)
T3 sequence: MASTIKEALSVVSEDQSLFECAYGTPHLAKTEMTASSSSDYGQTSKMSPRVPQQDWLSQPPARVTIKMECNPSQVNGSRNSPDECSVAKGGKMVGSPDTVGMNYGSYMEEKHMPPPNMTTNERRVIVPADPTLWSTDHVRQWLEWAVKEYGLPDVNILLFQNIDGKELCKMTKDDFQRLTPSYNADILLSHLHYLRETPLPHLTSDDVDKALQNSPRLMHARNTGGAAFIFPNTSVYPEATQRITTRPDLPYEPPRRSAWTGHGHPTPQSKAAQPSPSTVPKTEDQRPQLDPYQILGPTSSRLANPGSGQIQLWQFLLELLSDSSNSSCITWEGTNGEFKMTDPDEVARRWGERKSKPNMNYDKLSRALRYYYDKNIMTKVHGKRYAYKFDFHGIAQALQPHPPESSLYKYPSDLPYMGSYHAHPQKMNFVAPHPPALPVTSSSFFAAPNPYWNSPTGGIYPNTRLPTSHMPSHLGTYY
Outline: as §1

[4] = target: SPIB (Homo sapiens, UniProt Q01892 1-262)
Sequence of SPIB (Q01892 whole entry): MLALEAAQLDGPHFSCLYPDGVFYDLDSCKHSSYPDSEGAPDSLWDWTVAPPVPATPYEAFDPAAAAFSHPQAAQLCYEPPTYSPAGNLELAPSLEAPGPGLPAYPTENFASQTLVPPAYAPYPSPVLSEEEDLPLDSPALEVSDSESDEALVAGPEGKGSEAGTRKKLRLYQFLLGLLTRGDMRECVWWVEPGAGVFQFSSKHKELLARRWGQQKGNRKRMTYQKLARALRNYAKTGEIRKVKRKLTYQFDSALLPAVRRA
Outline: as §1

[5] = target: ETV5 (Homo sapiens, UniProt P41161 1-510)
Sequence of ETV5 (P41161 whole entry): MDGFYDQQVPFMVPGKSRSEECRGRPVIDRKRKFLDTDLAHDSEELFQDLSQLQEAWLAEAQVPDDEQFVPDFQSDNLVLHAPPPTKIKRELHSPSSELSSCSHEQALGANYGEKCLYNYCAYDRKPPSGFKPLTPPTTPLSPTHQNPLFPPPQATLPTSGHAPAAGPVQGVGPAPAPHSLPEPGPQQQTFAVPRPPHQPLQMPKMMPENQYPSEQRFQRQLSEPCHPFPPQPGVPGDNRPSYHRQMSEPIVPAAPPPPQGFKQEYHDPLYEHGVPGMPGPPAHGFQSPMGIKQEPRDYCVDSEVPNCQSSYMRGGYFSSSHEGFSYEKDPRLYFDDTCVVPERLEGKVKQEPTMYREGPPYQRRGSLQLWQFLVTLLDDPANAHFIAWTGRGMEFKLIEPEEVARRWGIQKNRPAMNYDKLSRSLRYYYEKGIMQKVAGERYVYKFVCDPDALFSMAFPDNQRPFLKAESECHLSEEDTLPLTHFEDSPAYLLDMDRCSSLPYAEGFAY
Outline: as §1

[6] = target: T4, ELK4 (Homo sapiens, UniProt P28324-2 1-405)
T4 sequence: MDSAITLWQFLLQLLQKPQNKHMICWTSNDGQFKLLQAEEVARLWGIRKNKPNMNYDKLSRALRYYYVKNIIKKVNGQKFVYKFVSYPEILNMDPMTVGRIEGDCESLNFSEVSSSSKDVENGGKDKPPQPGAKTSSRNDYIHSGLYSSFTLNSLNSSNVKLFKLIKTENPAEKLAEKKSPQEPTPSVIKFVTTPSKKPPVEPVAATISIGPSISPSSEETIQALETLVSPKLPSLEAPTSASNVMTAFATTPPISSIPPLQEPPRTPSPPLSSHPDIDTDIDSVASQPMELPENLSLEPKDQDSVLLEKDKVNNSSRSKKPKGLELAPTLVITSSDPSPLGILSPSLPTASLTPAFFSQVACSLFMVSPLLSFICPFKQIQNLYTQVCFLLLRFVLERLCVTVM
Outline: as §1

[7] = target: T5, ELF3 (Homo sapiens, UniProt P78545 1-371)
T5 sequence: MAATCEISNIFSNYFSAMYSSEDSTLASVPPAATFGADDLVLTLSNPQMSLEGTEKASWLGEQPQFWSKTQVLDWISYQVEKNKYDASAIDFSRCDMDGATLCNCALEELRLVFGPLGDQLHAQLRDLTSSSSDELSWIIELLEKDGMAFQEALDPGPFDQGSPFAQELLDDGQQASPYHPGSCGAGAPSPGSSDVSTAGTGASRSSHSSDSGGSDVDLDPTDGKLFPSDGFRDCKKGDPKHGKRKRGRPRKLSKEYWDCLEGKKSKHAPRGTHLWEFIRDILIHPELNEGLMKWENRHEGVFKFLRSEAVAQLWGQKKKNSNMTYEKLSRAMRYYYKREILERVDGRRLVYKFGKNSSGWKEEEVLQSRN
Outline: as §1

[8] = target: T6, ERF (Homo sapiens, UniProt P50548 1-548)
T6 sequence: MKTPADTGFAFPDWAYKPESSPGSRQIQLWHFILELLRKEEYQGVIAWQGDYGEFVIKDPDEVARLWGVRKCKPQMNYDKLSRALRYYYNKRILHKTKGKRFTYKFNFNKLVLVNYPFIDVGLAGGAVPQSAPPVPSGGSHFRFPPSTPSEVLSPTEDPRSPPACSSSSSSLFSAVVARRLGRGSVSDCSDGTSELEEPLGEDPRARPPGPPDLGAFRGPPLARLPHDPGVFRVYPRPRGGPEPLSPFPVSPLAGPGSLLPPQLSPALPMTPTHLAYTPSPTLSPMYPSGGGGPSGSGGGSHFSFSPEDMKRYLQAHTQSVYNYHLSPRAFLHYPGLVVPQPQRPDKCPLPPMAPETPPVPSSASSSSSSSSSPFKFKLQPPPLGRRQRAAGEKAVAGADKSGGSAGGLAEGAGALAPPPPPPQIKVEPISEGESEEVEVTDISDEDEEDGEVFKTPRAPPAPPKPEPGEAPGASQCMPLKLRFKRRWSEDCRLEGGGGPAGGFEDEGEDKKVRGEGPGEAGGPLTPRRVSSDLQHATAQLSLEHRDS
Outline: as §1

[9] = target: T7, ETS2 (Homo sapiens, UniProt P15036 1-469)
T7 sequence: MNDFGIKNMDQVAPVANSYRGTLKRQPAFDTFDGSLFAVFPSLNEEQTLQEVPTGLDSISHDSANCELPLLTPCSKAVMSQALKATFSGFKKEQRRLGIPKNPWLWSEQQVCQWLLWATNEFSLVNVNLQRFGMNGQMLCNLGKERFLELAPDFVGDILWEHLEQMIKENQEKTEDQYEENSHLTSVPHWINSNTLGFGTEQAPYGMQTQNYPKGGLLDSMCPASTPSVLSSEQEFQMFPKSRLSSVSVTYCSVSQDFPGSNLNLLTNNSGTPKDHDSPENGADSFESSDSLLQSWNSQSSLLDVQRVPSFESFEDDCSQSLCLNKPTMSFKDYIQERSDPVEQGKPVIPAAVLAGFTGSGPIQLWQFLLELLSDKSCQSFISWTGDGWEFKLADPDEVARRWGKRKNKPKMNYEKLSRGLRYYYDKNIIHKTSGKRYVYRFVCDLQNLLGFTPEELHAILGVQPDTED
Outline: as §1

[10] = target: T8, SPDEF (Homo sapiens, UniProt O95238 1-335)
T8 sequence: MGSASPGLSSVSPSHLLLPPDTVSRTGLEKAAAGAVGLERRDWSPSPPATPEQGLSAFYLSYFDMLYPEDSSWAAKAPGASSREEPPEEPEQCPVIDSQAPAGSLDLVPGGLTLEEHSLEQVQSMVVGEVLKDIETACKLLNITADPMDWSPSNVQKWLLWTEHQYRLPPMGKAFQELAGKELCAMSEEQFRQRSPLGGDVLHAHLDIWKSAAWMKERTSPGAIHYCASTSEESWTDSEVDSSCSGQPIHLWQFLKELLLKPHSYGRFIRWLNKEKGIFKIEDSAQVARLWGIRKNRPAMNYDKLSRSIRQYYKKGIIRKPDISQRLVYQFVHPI
Outline: as §1

[11] = target: T9, ETV3 (Homo sapiens, UniProt P41162-2 1-143)
T9 sequence: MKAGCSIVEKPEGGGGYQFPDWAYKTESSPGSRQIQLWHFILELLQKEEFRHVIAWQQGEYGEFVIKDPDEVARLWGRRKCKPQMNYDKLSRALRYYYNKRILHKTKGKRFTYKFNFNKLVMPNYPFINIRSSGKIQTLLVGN
Outline: as §1

[12] = target: ELF1 (Homo sapiens, UniProt P32519 1-619)
Sequence of ELF1 (P32519 whole entry): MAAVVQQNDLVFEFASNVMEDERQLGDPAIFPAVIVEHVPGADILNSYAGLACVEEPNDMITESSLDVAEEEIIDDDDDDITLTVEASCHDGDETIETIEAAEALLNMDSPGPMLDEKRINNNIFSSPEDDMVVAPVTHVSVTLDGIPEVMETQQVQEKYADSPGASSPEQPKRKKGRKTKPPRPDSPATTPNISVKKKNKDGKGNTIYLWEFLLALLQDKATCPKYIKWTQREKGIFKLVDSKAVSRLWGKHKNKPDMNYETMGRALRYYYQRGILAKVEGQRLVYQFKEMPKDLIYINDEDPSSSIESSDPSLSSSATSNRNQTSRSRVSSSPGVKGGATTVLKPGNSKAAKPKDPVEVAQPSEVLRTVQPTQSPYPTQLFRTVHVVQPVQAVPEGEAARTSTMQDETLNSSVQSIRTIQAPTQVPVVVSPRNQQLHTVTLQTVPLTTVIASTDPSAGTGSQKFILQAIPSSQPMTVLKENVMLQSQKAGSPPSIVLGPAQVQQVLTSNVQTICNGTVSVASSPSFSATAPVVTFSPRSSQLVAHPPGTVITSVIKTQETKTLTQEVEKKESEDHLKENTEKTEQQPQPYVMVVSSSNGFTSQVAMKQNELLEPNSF
Outline: as §1

[13] = target: T10, EHF (Homo sapiens, UniProt Q9NZC4 1-300)
T10 sequence: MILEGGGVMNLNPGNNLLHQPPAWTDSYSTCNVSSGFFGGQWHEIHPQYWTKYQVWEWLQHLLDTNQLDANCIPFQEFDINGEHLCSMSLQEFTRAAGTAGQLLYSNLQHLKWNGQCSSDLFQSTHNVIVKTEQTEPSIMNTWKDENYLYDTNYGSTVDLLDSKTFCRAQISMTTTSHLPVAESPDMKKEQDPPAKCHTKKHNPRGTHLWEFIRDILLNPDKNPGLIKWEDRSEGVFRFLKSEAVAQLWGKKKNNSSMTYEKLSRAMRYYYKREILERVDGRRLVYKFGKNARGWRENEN
Outline: as §1

[14] = target: T11, FEV (Homo sapiens, UniProt Q99581 1-238)
T11 sequence: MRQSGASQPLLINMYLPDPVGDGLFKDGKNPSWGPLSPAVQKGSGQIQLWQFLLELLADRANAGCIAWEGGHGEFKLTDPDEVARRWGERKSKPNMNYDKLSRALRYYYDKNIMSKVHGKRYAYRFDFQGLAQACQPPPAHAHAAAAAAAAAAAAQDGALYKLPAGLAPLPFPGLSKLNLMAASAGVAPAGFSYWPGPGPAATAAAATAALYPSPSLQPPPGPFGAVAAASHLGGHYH
Outline: as §1

[15] = target: ELF4 (Homo sapiens, UniProt Q99607 1-663)
Sequence of ELF4 (Q99607 whole entry): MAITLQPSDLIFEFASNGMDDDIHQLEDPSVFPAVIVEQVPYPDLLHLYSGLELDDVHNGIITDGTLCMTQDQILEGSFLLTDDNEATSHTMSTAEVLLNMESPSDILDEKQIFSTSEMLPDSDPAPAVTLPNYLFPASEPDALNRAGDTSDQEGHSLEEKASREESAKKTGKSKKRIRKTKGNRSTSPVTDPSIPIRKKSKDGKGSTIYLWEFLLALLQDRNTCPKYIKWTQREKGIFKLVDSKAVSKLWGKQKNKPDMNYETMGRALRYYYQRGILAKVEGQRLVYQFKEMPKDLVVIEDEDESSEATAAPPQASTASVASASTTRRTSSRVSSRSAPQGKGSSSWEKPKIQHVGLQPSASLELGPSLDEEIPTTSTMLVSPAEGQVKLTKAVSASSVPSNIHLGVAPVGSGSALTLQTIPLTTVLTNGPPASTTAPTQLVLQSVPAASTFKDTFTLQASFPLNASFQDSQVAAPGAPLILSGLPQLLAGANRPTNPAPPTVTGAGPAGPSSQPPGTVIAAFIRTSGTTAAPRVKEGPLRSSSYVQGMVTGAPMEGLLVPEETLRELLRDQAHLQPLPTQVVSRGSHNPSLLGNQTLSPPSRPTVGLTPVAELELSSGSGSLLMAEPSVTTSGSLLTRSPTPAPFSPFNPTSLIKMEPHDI
Outline: as §1

[16] = target: T12, ETV2 (Homo sapiens, UniProt O00321 1-342)
T12 sequence: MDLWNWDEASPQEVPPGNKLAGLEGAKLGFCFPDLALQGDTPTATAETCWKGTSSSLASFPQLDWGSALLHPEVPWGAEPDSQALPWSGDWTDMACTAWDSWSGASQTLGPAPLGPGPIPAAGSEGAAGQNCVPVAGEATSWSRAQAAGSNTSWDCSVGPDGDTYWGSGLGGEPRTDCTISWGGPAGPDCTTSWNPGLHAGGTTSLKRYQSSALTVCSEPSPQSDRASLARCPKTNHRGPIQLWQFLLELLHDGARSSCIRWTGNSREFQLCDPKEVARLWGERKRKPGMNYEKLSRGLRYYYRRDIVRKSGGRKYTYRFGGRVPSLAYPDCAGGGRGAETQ
Outline: as §1

[17] = target: ETV1 (Homo sapiens, UniProt P50549 1-477)
Sequence of ETV1 (P50549 whole entry): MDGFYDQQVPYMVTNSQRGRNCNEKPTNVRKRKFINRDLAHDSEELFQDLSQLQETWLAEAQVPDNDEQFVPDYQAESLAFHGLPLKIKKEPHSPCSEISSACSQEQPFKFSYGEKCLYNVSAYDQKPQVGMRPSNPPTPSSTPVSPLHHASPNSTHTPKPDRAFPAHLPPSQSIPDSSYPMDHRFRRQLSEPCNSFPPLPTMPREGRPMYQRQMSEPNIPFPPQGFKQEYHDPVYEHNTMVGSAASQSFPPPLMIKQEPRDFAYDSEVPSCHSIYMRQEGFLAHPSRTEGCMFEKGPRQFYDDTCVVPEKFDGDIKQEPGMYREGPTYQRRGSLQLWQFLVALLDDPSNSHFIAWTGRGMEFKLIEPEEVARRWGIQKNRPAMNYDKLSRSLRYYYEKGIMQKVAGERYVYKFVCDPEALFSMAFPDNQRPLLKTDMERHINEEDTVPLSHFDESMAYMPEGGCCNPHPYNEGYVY
Outline: as §1

[18] = target: ETV6 (Homo sapiens, UniProt P41212 1-452)
Sequence of ETV6 (P41212 whole entry): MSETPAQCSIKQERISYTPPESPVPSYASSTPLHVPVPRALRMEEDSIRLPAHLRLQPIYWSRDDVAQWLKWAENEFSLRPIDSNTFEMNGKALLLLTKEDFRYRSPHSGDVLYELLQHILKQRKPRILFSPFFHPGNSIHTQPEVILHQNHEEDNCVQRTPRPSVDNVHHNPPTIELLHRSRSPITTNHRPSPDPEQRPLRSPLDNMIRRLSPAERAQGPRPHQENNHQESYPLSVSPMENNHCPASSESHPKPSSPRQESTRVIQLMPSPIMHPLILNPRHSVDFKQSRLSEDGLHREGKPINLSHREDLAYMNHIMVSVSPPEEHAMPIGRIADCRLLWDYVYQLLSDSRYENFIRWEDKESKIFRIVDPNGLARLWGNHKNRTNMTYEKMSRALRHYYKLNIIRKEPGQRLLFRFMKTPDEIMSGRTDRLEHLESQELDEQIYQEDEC
Outline: as §1

TAGTAG
binding signal [1]: 1.02 fold enrichment (6-mer frequency, TF over GST control)
binding signal [2]: 1.01 fold enrichment (6-mer frequency, TF over GST control)
binding signal [3]: 1.01 fold enrichment (6-mer frequency, TF over GST control)
binding signal [4]: 1.02 fold enrichment (6-mer frequency, TF over GST control)
binding signal [5]: 1.04 fold enrichment (6-mer frequency, TF over GST control)
binding signal [6]: 1.02 fold enrichment (6-mer frequency, TF over GST control)
binding signal [7]: 1.1 fold enrichment (6-mer frequency, TF over GST control)
binding signal [8]: 1.02 fold enrichment (6-mer frequency, TF over GST control)
binding signal [9]: 1.06 fold enrichment (6-mer frequency, TF over GST control)
binding signal [10]: 1.02 fold enrichment (6-mer frequency, TF over GST control)
binding signal [11]: 1.13 fold enrichment (6-mer frequency, TF over GST control)

AGCAAA
binding signal [1]: 1.04 fold enrichment (6-mer frequency, TF over GST control)
binding signal [2]: 1.06 fold enrichment (6-mer frequency, TF over GST control)
binding signal [12]: 1.07 fold enrichment (6-mer frequency, TF over GST control)
binding signal [13]: 1.03 fold enrichment (6-mer frequency, TF over GST control)
binding signal [4]: 1.04 fold enrichment (6-mer frequency, TF over GST control)
binding signal [14]: 1.02 fold enrichment (6-mer frequency, TF over GST control)
binding signal [5]: 1.07 fold enrichment (6-mer frequency, TF over GST control)
binding signal [15]: 1.05 fold enrichment (6-mer frequency, TF over GST control)
binding signal [6]: 1.05 fold enrichment (6-mer frequency, TF over GST control)
binding signal [16]: 1.17 fold enrichment (6-mer frequency, TF over GST control)
binding signal [7]: 1.21 fold enrichment (6-mer frequency, TF over GST control)
binding signal [17]: 1.09 fold enrichment (6-mer frequency, TF over GST control)
binding signal [8]: 1.05 fold enrichment (6-mer frequency, TF over GST control)
binding signal [9]: 1.02 fold enrichment (6-mer frequency, TF over GST control)
binding signal [11]: 1.06 fold enrichment (6-mer frequency, TF over GST control)
binding signal [18]: 1.05 fold enrichment (6-mer frequency, TF over GST control)
